Assay results reported in PubChem BioAssay (EPA / NIEHS).
Calls of active or inactive are those of the source. The calls were made as follows: active = hit-call score of the fitted dose curve at least 0.9, where 1 is the maximum; inactive = score below 0.9.

Legend:
[1] = read-out: Tissue Factor, F3 (gene 2152); assay: BSK_CASM3C_TissueFactor: BioMAP Diversity Plus: CASM3C Assay for Tissue Factor Biomarker Activity (AID 2283052); conditions: primary human coronary artery smooth muscle cells; actives raise or lower the signal;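 also: cell surface tissue factor protein level read by ELISA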
[2] = read-out: Interferon-gamma inducible Protein 10 (IP10), CXCL10 (gene 3627); assay: BSK_hDFCGF_IP10: BioMAP Diversity Plus: hDFCGF Assay for Interferon-gamma inducible Protein 10 (IP10) Biomarker Activity (AID 2283053); conditions: primary human foreskin fibroblasts; actives raise or lower the signal
Outline: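 Primary human foreskin fibroblasts exposed to chemicals for 24 h. IP-10 measured by ELISA; changes fitted bidirectionally against DMSO baseline.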

[3] = read-out: Urokinase-type plasminogen activator receptor (uPAR), PLAUR (gene 5329); assay: BSK_CASM3C_uPAR: BioMAP Diversity Plus: CASM3C Assay for Urokinase-type plasminogen activator receptor (uPAR) Biomarker Activity (AID 2283054); conditions: primary human coronary artery smooth muscle cells; actives raise or lower the signal;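 also: cell-surface uPAR protein level quantified by ELISA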
[4] = read-out: Vascular cell adhesion molecule 1 (VCAM1), VCAM1 (gene 7412); assay: BSK_CASM3C_VCAM1: BioMAP Diversity Plus: CASM3C Assay for Vascular cell adhesion molecule 1 (VCAM1) Biomarker Activity (AID 2283055); conditions: primary human coronary artery smooth muscle cells; actives raise or lower the signal;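 also: VCAM-1 protein level quantified by ELISA on the cells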
[5] = read-out: Epidermal growth factor receptor (EGFR), EGFR (gene 1956); assay: BSK_hDFCGF_EGFR: BioMAP Diversity Plus: hDFCGF Assay for Epidermal growth factor receptor (EGFR) Biomarker Activity (AID 2283057); conditions: primary human foreskin fibroblasts; actives raise or lower the signal
Outline: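 Primary human foreskin fibroblasts (hDFCGF system), sampled 24 h after dosing; EGFR quantified by ELISA. Bidirectional fit relative to DMSO baseline; SRB total-protein staining in parallel cultures for cytotoxicity.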

[6] = BSK_hDFCGF_Proliferation: Cell Proliferation Assessment in the BioMAP Diversity Plus: hDFCGF Assay (AID 2283059); conditions: primary human foreskin fibroblasts;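 also: curves fitted for both rise and fall of signal versus DMSO baseline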
Outline: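 Total protein read at 560 nm after 0.1% SRB staining of TCA-fixed human skin fibroblasts, […]. Activity is fitted in both directions relative to DMSO as baseline.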

[7] = read-out: Macrophage colony-stimulating factor (MCSF), CSF1 (gene 1435); assay: BSK_hDFCGF_MCSF: BioMAP Diversity Plus: hDFCGF Assay for Macrophage colony-stimulating factor (MCSF) Biomarker Activity (AID 2283060); conditions: primary human foreskin fibroblasts; actives raise or lower the signal
Outline: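 Human foreskin fibroblast primary cultures; M-CSF measured by ELISA 24 hours after chemical dosing. Bidirectional fitting relative to DMSO, with overt cytotoxicity tracked by parallel SRB total-protein staining (0.1% SRB, 10% TCA fixation, 560 nm).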

[8] = BSK_hDFCGF_SRB: Viability Assessment in the BioMAP Diversity Plus: hDFCGF Assay (AID 2283061); conditions: primary human foreskin fibroblasts;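 also: cells exposed to compound for 24 h before the read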
Outline: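 Human foreskin fibroblasts in 96-well plates were treated 24 h. Total protein was measured by 0.1% SRB staining after 10% TCA fixation, read at 560 nm. Data were fitted bidirectionally against DMSO.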

[9] = read-out: Interleukin-8 (IL8), CXCL8 (gene 3576); assay: BSK_hDFCGF_IL8: BioMAP Diversity Plus: hDFCGF Assay for Interleukin-8 (IL8) Biomarker Activity (AID 2283058); conditions: primary human foreskin fibroblasts; actives raise or lower the signal
Outline: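 Primary human foreskin fibroblasts (hDFCGF system) dosed with chemical; IL-8 measured by ELISA 24 hours later. Bidirectional curve fitting relative to DMSO baseline; cytotoxicity tracked in parallel cultures by SRB total protein staining.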

Measured: AC50

CCc1c(C(=O)NN2CCCCC2)nn(-c2ccc(Cl)cc2Cl)c1-c1ccc(Br)cc1
active: [2] 4.55 µM | [3] 25.1 µM | [5] 1.65 µM | [6] 1.73 µM | [7] 3.75 µM | [8] 2.85 µM
inactive: [1] | [4]

Cc1ccc2ncccc2c1
inactive: all assays above

CCCCCC(=O)O
not listed: [8]
inactive: all other assays above

C[C@]12C=CC(=O)C=C1CC[C@@H]1[C@@H]2C(=O)C[C@@]2(C)[C@H]1CC[C@]2(O)C(=O)CO
active: [3] 0.239 µM
inactive: all other assays above

CC1=C(/C=C/C(C)=C/C=C/C(C)=C/CO)C(C)(C)CCC1
active: [2] 27.4 µM | [5] 27.8 µM | [6] 12.4 µM | [7] 24.2 µM | [8] 37.8 µM
inactive: [1] | [3] | [4]

Nc1nc(N)c2nc(CNc3ccc(C(=O)N[C@@H](CCC(=O)O)C(=O)O)cc3)cnc2n1
not listed: [8] | [9]
inactive: all other assays above

O=C(N[C@@H](Cc1ccccc1)[C@@H](O)C(=O)N1C[C@@H](O)[C@@H](O)C1)c1cc2cc(Cl)ccc2[nH]1
inactive: all assays above

CC(C)(C)c1cc(O)c(C(C)(C)C)cc1O
active: [2] 20 µM | [6] 29.1 µM | [7] 17.6 µM
inactive: [1] | [3] | [4] | [5]

CC=Cc1ccc(O)c(OC)c1
active: [6] 24.6 µM
not listed: [8] | [9]
inactive: all other assays above

CN[C@H]1CC[C@@H](c2ccc(Cl)c(Cl)c2)c2ccc(S(N)(=O)=O)cc21
active: [1] 9.57 µM | [2] 26 µM | [3] 27.3 µM | [4] 31.4 µM | [5] 32.7 µM | [6] 10.3 µM | [7] 20 µM | [8] 28.1 µM

CN1CCCC1=O
not listed: [9]
inactive: all other assays above

C=CCOC(=O)c1ccccc1C(=O)OCC=C
not listed: [8] | [9]
inactive: all other assays above

Oc1ccc2ccccc2c1N=Nc1ccccc1
active: [6] 5.03 µM
not listed: [8] | [9]
inactive: all other assays above

CCCCCCOCCO
not listed: [9]
inactive: all other assays above

CNC(=O)[C@H]1O[C@@H](n2cnc3c(NCc4cc(Cl)ccc4OCc4cc(C)no4)ncnc32)[C@H](O)[C@@H]1N
not listed: [9]
inactive: all other assays above

Cc1ccccc1Cl
not listed: [9]
inactive: all other assays above

CCCCCCCCCCCCCCCCCC(=O)O
not listed: [9]
inactive: all other assays above

Cc1cc(=O)[nH]c(=S)[nH]1
not listed: [9]
inactive: all other assays above

CCCCCCCCCCCCCO
active: [2] 13.2 µM | [4] 28.3 µM | [6] 8.61 µM | [7] 13.7 µM
inactive: [1] | [3] | [5]

O=c1c(O)c(-c2ccc(O)c(O)c2)oc2cc(O)cc(O)c12
active: [1] 4.13 µM | [2] 20 µM | [3] 6.66 µM | [6] 11.5 µM | [7] 7.26 µM | [8] 12.2 µM
inactive: [4] | [9]
